According to PubChem BioAssay AID588330 (National Center for Advancing Translational Sciences (NCATS), 2011):
Inconclusive results are not listed. A number with no mark means an inactive call. Calls of active or inactive are those of the source. Calls come from the whole dose curve; as a rule, active = well fitted inhibition curve with a large enough effect; inconclusive = small, poorly fitted or top-dose-only effect; inactive = flat fitted curve, though single readings scatter.

Tested on: 6-phosphofructokinase (Trypanosoma brucei)
Assay: Confirmatory Assay to Find Inhibitors of T. brucei phosphofructokinase: High ATP
Conditions: T. brucei PFK, Kinase-Glo luminescence; series mostly up to 57.5 µM; activity, negative = inhibition: at the top concentration
Excerpt: Various species of the protozoan family Trypanosomatidae are responsible for a range of serious human diseases in tropical and subtropical areas of the world. […] Many of the disorders caused by trypanosomatids are fatal if left untreated, but most currently used drugs are inefficient and toxic. […] Oxidative metabolism involving the mitochondrial tricarboxylic acid cycle and oxidative phosphorylation are repressed in these parasites, and recent RNA interference (RNAi) experiments have shown that even partial depletion of certain individual glycolytic enzymes can lead to the death of cultured parasites. One such glycolytic enzyme, phosphofructokinase (PFK), catalyzes the formation of fructose-1,6-bisphosphate (F1,6BP) and ADP from fructose-6-phosphate (F6P) and ATP, and in many metabolic circumstances makes an important contribution to the control of flux through the glycolytic pathway. As a specific glycolytic target, PFK is particularly attractive as it catalyzes the first irreversible step in glycolysis, and structural and kinetic studies have shown very substantial and essential differences from corresponding host enzymes, allowing for the discovery of parasite-selective inhibitors. A luminescent secondary assay was also performed that used luciferase-based nucleotide detection ([…]) similar to the qHTS, but that alternatively used saturating concentrations (10x Km concentrations) of ATP or F6P to determine if inhibitor potencies were shifted due to particular substrate competition. […] NIH Molecular Libraries Probe Production Network [MLPCN] NIH Chemical Genomics Center [NCGC] Grant: 1 R03 MH092153-01 PI Name: Malcolm Walkinshaw, University of Edinburgh
Substrate buffer was dispensed into white, solid 1536-well plates at 3 uL/well in 0.1M triethanolamine (TEA) buffer, pH 8.0, containing final concentrations of 5 mM MgCl2 and 0.01% Tween20. Standard substrate buffer contained 0.5mM fructose-6-phosphate (F6P) and 0.1mM ATP, high ATP substrate buffer contained 0.5mM fructose-6-phosphate (F6P) and 1mM ATP, high F6P substrate buffer contained 5mM fructose-6-phosphate (F6P) and 0.1mM ATP, and high ATP/F6P buffer contained 5mM fructose-6-phosphate (F6P) and 1mM ATP. Then, 23nl of compounds or DMSO were delivered to each well using a pin tool. One uL of T. brucei PFK (0.1M TEA, 0.01% Tween20, 0.1% bovine serum albumin (BSA) and 1.25nM PFK, final concentrations) was then dispensed, and plates were incubated at room temperature for 45 min. The luminescent detection reagent, Kinase-Glo Plus (Promega), was then added at 2ul/well and incubated for ten minutes at room temperature. The plates were measured on a ViewLux plate reader for luminescent signal using a clear filter with a one second exposure. The %Activity was determined from the corrected luminescence values. 1x (1.25nM) and 0x PFK enzyme controls (untreated) were included to normalize %Activity of identified inhibitors; 0x enzyme values corresponded to 100%Activity (full inhibition), while 1x PFK enzyme values were used to normalize 0% Activity (no inhibition).

Row | SMILES | Potency | activity, negative = inhibition [%]
1 | Cc1cc(NS(=O)(=O)c2cccc(NC(=O)Cc3ccc(Cl)c(Cl)c3)c2)no1 | 18.3 µM (active) | –
2 | COc1ccc(CC(=O)Nc2ccc(S(=O)(=O)Nc3cc(C)on3)cc2)cc1C | – | -20.3
3 | Cc1cc(NC(=O)c2csc(NC(=O)Cc3ccc(Cl)c(Cl)c3)n2)no1 | – | -29.8
4 | Cc1cc(NS(=O)(=O)c2ccc(N(C)C(=O)Cc3ccc(Cl)c(Cl)c3)cc2)no1 | 1.3 µM (active) | –
5 | O=C(Cc1ccc(Cl)c(Cl)c1)Nc1ccc(S(=O)(=O)Nc2cncnc2)cc1 | 1.3 µM (active) | –
6 | Cc1cc(NS(=O)(=O)c2ccc(NC(=O)Cc3ccc(Cl)c(Cl)c3)cc2)n(C)n1 | 1.83 µM (active) | –
7 | Cc1cc(NS(=O)(=O)c2ccc(NC(=O)Cc3ccc(C)c(C)c3)cc2)no1 | 18.3 µM (active) | –
8 | Cc1cc(NS(=O)(=O)c2ccc(NC(=O)Cc3ccc(Cl)cc3Cl)cc2)no1 | 6.51 µM (active) | –
9 | Cc1cc(NS(=O)(=O)c2ccc(NC(=O)Cc3ccc(C)c(F)c3)cc2)no1 | 8.19 µM (active) | –
10 | Cc1cc(N[S+](=O)([O-])c2ccc(NC(=O)Cc3ccc(Cl)nc3)cc2)no1 | 18.3 µM (active) | –
11 | Cc1cc(N[S+](=O)([O-])c2ccc3cc(NC(=O)Cc4ccc(Cl)c(Cl)c4)ccc3c2)no1 | 6.51 µM (active) | –
12 | COc1ccc(CC(=O)Nc2ccc(S(=O)(=O)Nc3cc(C)on3)cc2)cc1OC | – | 4.22
13 | CN(C)c1cccc(NS(=O)(=O)c2ccc(NC(=O)Cc3ccc(Cl)c(Cl)c3)cc2)c1 | 23.1 µM (active) | –
14 | Cc1cc(NS(=O)(=O)c2ccc(NC(=O)Cc3cccc(Cl)c3)cc2)no1 | 6.51 µM (active) | –
15 | Cc1cc(NS(=O)(=O)c2ccc(NC(=O)Cc3ccc(Cl)c(C(F)(F)F)c3)cc2)no1 | 0.919 µM (active) | –
16 | Cc1cc(NS(=O)(=O)c2ccc(NC(=O)Cc3ccc(Cl)c(Cl)c3)cc2)no1 | 0.517 µM (active) | –
17 | O=C(Cc1ccc(Cl)c(Cl)c1)Nc1ccc(S(=O)(=O)Nc2cccc(O)c2)cc1 | 2.91 µM (active) | –

Row | SMILES | Potency | activity, negative = inhibition [%]
18 | O=C(Cc1ccc(Cl)c(Cl)c1)Nc1ccc(S(=O)(=O)Nc2ccn[nH]2)cc1 | 0.73 µM (active) | –
19 | Cc1cc(NS(=O)(=O)c2ccc(NC(=O)Cc3ccc4ccccc4c3)cc2)no1 | 5.8 µM (active) | –
20 | Cc1cc(NS(=O)(=O)Cc2ccc(NC(=O)Cc3ccc(Cl)c(Cl)c3)cc2)no1 | 4.11 µM (active) | –
21 | O=C(Cc1ccc(Cl)c(Cl)c1)Nc1ccc(S(=O)(=O)Nc2ccc(C(=O)O)cc2)cc1 | 0.919 µM (active) | –
22 | O=C(Cc1ccc(Cl)c(Cl)c1)Nc1ccc(S(=O)(=O)Nc2ccon2)cc1 | 0.326 µM (active) | –
23 | CCOC(=O)c1cccc(NS(=O)(=O)c2ccc(NC(=O)Cc3ccc(Cl)c(Cl)c3)cc2)c1 | – | -7.44
24 | Cc1cc(NC(=O)c2ccc(NC(=O)Cc3ccc(Cl)c(Cl)c3)cc2)no1 | – | -7.03
25 | Cc1cc(NS(=O)(=O)c2ccc(C(=O)NCc3ccc(Cl)c(Cl)c3)cc2)no1 | 4.61 µM (active) | –
26 | O=C(Cc1ccc(Cl)c(Cl)c1)Nc1ccc(S(=O)(=O)Nc2cccc(C(=O)O)c2)cc1 | 1.03 µM (active) | –
27 | Cc1cc(NS(=O)(=O)c2ccc(NC(=O)Cc3ccc(Cl)c(Cl)c3)cc2)on1 | 0.517 µM (active) | –
28 | Cc1cc(NS(=O)(=O)c2ccc(NC(=O)Cc3ccc(Cl)c(F)c3)cc2)no1 | 1.03 µM (active) | –
29 | O=C(Cc1ccc(Cl)c(Cl)c1)Nc1ccc(S(=O)(=O)Nc2ccccc2)cc1 | 13 µM (active) | –
30 | Cc1cc(NS(=O)(=O)c2ccc(NCCc3ccc(Cl)c(Cl)c3)cc2)no1 | 16.3 µM (active) | –
31 | Cc1cc(N(C)S(=O)(=O)c2ccc(NC(=O)Cc3ccc(Cl)c(Cl)c3)cc2)no1 | 3.26 µM (active) | –
32 | Cc1cc(NS(=O)(=O)c2ccc(NC(=O)Cc3ccc(Cl)cc3)cc2)no1 | 2.91 µM (active) | –
33 | Cc1cc(NS(=O)(=O)c2ccc(NC(=O)CCc3ccc(Cl)c(Cl)c3)cc2)no1 | 16.3 µM (active) | –
34 | O=C(Cc1ccc(Cl)c(Cl)c1)Nc1ccc(S(=O)(=O)O)cc1 | 1.03 µM (active) | –
